Bioassay records (PubChem)
Rows were chosen to be rich in hits. Some 2% of all compounds tested hit in one or more screens of this group.
TDP43 rescue – rescues yeast growth from TDP-43 toxicity; TDP-43 expressing yeast growth rescue, BacTiter-Glo, 24 h; Potency, µM (titrated, usually from 46.1 µM), for inactives: top-dose growth rescue (activation), hits mostly activators; hit rate 1.8% among 410,000; also: % of control where 0% means no effect; nearly all actives have a fitted effect of over 50% in size
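Readout is BacTiter-Glo luminescence of cell growth, so inhibitors register as activators. TDP-43-expressing yeast at OD600=0.02 in galactose medium, after raffinose pregrowth to mid-log, were incubated with compound for 24 hr at 30 deg C.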
S-ASM inh – blocks human secretory acid sphingomyelinase; P17405; placental ASM, HMU-PC fluorogenic substrate, 60 min; Potency, µM (titrated, usually from 57.5 µM), without a hit: top-dose activity change, negative = inhibition, hits mostly inhibitors; hit rate 0.006% among 340,000; AID 504937
Target sequence (P17405 47-631 limits assumed): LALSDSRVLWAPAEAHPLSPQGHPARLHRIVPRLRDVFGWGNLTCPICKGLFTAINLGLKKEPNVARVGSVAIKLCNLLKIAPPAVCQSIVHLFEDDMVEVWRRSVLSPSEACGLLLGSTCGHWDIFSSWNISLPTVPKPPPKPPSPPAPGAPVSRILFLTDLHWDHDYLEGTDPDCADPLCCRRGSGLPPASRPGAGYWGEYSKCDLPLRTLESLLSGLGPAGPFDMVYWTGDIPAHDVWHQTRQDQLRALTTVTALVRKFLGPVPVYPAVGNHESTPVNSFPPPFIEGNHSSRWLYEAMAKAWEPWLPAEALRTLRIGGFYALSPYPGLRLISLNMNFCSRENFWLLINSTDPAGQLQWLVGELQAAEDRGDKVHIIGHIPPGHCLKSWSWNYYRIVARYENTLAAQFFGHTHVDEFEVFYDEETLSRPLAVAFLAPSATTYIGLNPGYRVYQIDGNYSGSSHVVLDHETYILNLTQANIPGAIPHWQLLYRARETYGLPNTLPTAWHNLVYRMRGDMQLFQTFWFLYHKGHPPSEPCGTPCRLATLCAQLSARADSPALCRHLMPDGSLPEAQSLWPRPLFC
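qHTS format. ASM enzyme prepared from human placenta hydrolyses the fluorogenic substrate HMU-PC0 (9 uM final) over 60 min at 37 °C after a 10 min compound preincubation.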
Rango dissoc inh – inhibition of RanGTP-driven Rango-importin beta dissociation; O95149+P62826; Biochemical FRET Rango-importin beta, RanGTP-induced dissociation; Potency, µM (top dose mostly 46.1 µM), without a hit: at the top dose activity change, negative = inhibition; hit rate 0.071% among 340,000; AID 540253; calls by dose curve; also: % of control where 0% means no effect; nearly all actives have a fitted effect of over 45% in size
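Compounds preincubate 5 min with complex of recombinant Rango and importin beta in PBS with 1 mM DTT. Ran (0.6 uM) loaded with 2 mM GTP plus 0.2 uM RCC1 starts dissociation; FRET is recorded 45 min later.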
Rango-impB inh – inhibitors of Rango-importin beta complex formation; Potency, µM (highest dose often 92.2 µM), without a hit: at the highest dose inhibition of complex formation; Q14974; hit rate 0.031% among 340,000; Rango CFP/YFP FRET sensor + importin beta, 45 min; calls by dose curve;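 also: 0% = DMSO wells and 100% = buffer wells lacking importin beta; nearly all actives have a fitted effect of over 15% in size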
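Inhibition scored from the CFP 486 nm/YFP 530 nm FRET ratio 45 min after adding 0.125 microM importin beta to 50 nM Rango biosensor preincubated 5 min with compound (room temperature, PBS with DTT, Tween-20, BSA). No-importin wells as positive control.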
aSyn rescue – inhibitors of alpha-synuclein toxicity in yeast | Yeast expressing alpha-synuclein, growth rescue, BacTiter-Glo, 24 h | Potency, µM (highest dose often 46.1 µM), for the others: at the top dose growth rescue (activation), hits mostly activators | hit rate 0.14% among 370,000 | AID 652106; also: % of control where 0% means no effect; nearly all actives have a fitted effect of over 65% in size
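Rescue of yeast growth: cells expressing toxic alpha-synuclein, induced in galactose at OD600 0.02, incubated with compound 24 h at 30 C. ATP luminescence quantified growth; inhibitors of toxicity appear as activators.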
Abeta rescue – restores growth of yeast expressing A-beta42 peptide. yeast expressing A-beta42, growth rescue, OD600, 48 h; response scale: 0% DMSO, 100% iron-clioquinol control. Potency, µM (titrated, usually from 46.1 µM), hits mostly activators. hit rate 0.063% among 410,000. AID 1347071; also: nearly all actives have a fitted effect of over 55% in size
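Yeast growth medium received pinned compounds, then yeast cells expressing toxic A-beta were added; plates incubated at 30 C for 48 hr. Growth read as absorbance at 600 nm, normalized to DMSO and equimolar FeCl3 plus clioquinol controls.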
Starred values were filed as active, the others as inactive; i = inactive; ? = inconclusive; . = no result given; [ ] = remark or other dose. Unless noted, calls follow the shape of the dose curve; as a rule, active = well fitted curve in the direction sought with a large enough effect; inconclusive = small, poorly fitted or top-dose-only effect, or another doubt; inactive = no such curve, though single readings can be large; an effect the other way counts as inactive or inconclusive. Potency is read from the fitted curve at half-maximal effect.

SMILES	TDP43 rescue	S-ASM inh	Rango dissoc inh	Rango-impB inh	aSyn rescue	Abeta rescue
Cc1noc2ncnc(Sc3ccc(Br)cc3)c12	5.6µM*	-1%	-13%	-2%	-11%	i
COc1cc(O)c2c(c1)OC(c1ccc(O)cc1)CC2=O (stereo not given)	13µM*	-10%	-2%	-4%	8%	i
Fc1ccc(C(NCCc2ccc(Cl)cc2)c2nnc(-c3ccccc3Cl)o2)cc1 (stereo not given)	32µM*	.	.	.	.	i
Cc1ccc(-n2ncc3c(N4CCCCCC4)ncnc32)cc1	?	.	.	.	.	i
COc1ccc(Nc2ncnc3c2cnn3Cc2ccc(C)cc2)cc1	0%	-1%	-7%	-2%	1%	i
Nc1ccccc1SC(CC(=O)c1ccccc1)c1ccc([N+](=O)[O-])cc1 (stereo not given)	5%	.	.	.	9%	i
O=C(c1ccc(CS(=O)c2ccccc2Cl)o1)N1CCN(c2cccc(C(F)(F)F)c2)CC1 (stereo not given)	18µM*	.	.	.	.	i
COc1ccc(OC)c(NC(=O)CCCOc2cc(=O)n(C)c3ccccc23)c1	0%	.	.	.	.	i
COC(=O)c1ccc2nc(-c3ccc(F)cc3)c(Cc3ccccc3OC)n2c1	22µM*	.	.	.	-11%	i
O=C(c1cccc(Cl)c1)N1c2ncnn2C2(CCCCC2)[C@@H]2CCCC[C@@H]21	13µM*	.	.	.	.	i
COc1cccc(CC(=O)OC(C)C(=O)Nc2ccc(Cl)cn2)c1 (stereo not given)	0%	-1%	23%	6%	-4%	i
Cc1ccc(CSc2nnc(-c3ccc(NC(=O)CCc4ccccc4)cc3)n2C)cc1	.	.	.	.	9%	.
COc1cccc(C(=O)NNC(=O)C(=O)Nc2cccc(Cl)c2C)c1	-4%	4%	-13%	0%	17%	i
COc1ccc(CCNc2ncnc3c2c(-c2ccccc2)cn3-c2cccc(Cl)c2)cc1OC	?	.	.	.	.	i
COc1ccc(-n2ncc3c(N4CCC(C)CC4)ncnc32)cc1	14µM*	0%	-5%	-4%	-8%	i
Cc1ccc(CNC(=O)c2nnc(Cc3cccc(F)c3)o2)cc1	24%	.	.	.	.	i
O=C(OCc1nnc(-c2ccccc2)o1)c1ccc2c(c1)OCO2	3%	-2%	13%	-2%	-3%	i
Cc1ccc(/C=C2\Sc3ccccc3C2=O)s1	9%	?	2.9µM*	?	-8%	i
COc1cccc(CNC(=S)Nc2cccc(Cl)c2C)c1	18µM*	-3%	15%	0%	1%	?
O=[N+]([O-])c1cc(-c2nc(-c3ccccc3)no2)ccc1N1CCCC1	7%	.	.	.	.	i
O=C(NC1CCCN(c2ccc(C(F)(F)F)cn2)C1)c1ccncc1 (stereo not given)	?	-2%	-1%	-2%	?	i
Clc1ccccc1CSc1nc(NCCc2ccccc2)c2ccccc2n1	24%	.	.	.	.	i
COc1ccc(Cl)cc1NC(=O)CN(C)CC(=O)Nc1ccccc1-c1ccccc1	?	-2%	5%	-1%	10%	i
Cc1cccc(-c2nc(CS(=O)CC(=O)NC3CCCC3)c(C)o2)c1 (stereo not given)	?	-1%	18%	3%	5.6µM*	i
Cc1ccc(C(=O)OCc2cc(=O)n3ccsc3n2)s1	28%	-7%	-3%	0%	3%	i
SMILES	TDP43 rescue	S-ASM inh	Rango dissoc inh	Rango-impB inh	aSyn rescue	Abeta rescue
Oc1c(-c2cc(-c3ccco3)[nH]n2)ccc2ccccc12	10µM*	97%	12%	5%	-31%	i
O=C(Nc1ccccc1)N1CCCC(c2nc(-c3ccc(F)cc3)no2)C1 (stereo not given)	?	-11%	11%	1%	16%	i
CCC1CCCCN1S(=O)(=O)c1ccc2c(c1)CCN2C(=O)C1CCC1 (stereo not given)	35µM*	-4%	-5%	0%	8%	i
Cc1ccccc1NS(=O)(=O)c1cc(C(=O)N2CCCC2)ccc1Cl	11%	1%	-12%	0%	-1%	i
CC(=O)Oc1cccc(N2C(=O)c3cccc4c([N+](=O)[O-])ccc(c34)C2=O)c1	1%	0%	1.8µM*[inhibitor]	?	4%	i
COc1cccc(CNC(=O)CCc2c(C)nc3c4c(C)cc(C)nc4nn3c2C)c1	-7%	.	.	.	.	i
CC1CCCC(NC(=O)CSc2ncnc3ccccc23)C1C (stereo not given)	14µM*	0%	?	-6%	2%	i
COc1cccc(C(=O)NCC(c2ccc(N(C)C)cc2)N2CCc3ccccc32)c1 (stereo not given)	-5%	.	.	.	.	i
COC(=O)c1cc(NC(=O)Cn2ncc3c2-c2ccccc2OC3)cc(C(=O)OC)c1	-1%	.	.	.	.	i
O=S1(=O)C=C(Sc2nc3ccccc3s2)c2ccccc21	2.2µM*	-5%	-3%	-1%	13%	i
CCOc1ccc(C2=CC(c3cccc(Br)c3)n3c(nc4ccccc43)N2)cc1Cl (stereo not given)	13µM*	.	.	.	.	i
CCN1c2ccccc2-c2nc(SCC(=O)NCc3ccccc3)ncc2S1(=O)=O	0%	.	.	.	.	i
CCOc1ccc(NC(=O)CCS(=O)(=O)c2ccc(Br)s2)cc1	0%	.	.	.	.	i
CCCCc1ccc(C(=O)COC(=O)c2ccc3nc(C)c(C)nc3c2)cc1	.	.	.	.	1%	.
Cc1cc(NC(=O)CN(C)S(=O)(=O)c2ccc3c(c2)CCCC(=O)N3)ccc1Br	0%	.	.	.	-3%	i
Cc1ccc(-n2ccnc(NCc3cccs3)c2=O)cc1C	16µM*	.	.	.	.	i
CC1(C(=O)NS(=O)(=O)c2ccc(Br)cc2)CCN1C(=O)C1(c2ccccc2)CC1 (stereo not given)	?	.	.	.	6%	i
O=C(ON=C1CCN(S(=O)(=O)c2ccccc2)CC1)c1ccccc1	20µM*	-2%	1%	6%	1%	i
CCOC(=O)c1ccc(S(=O)(=O)NCC(c2ccc(N(C)C)cc2)c2c[nH]c3ccccc23)cc1 (stereo not given)	3.2µM*	-3%	-13%	-1%	-2%	i
Cc1c(C(=O)N2CCN(S(=O)(=O)c3ccccc3F)CC2)oc2c(Cl)cccc12	14µM*	-9%	-4%	-2%	0%	i
CN(CCCNC(=O)Cn1ncc2c([nH]c3ccccc32)c1=O)Cc1ccccc1	4%	.	.	.	.	i
CCCOC(=O)c1cccc(Nc2nc(-c3cccnc3)nc3ccccc23)c1	22µM*	-22%	15%	-3%	10%	i
Cc1ccc(CC(=O)Nc2nc3c(s2)CCCC3)cc1	16µM*	-2%	5%	1%	6%	?
COc1ccc(CCn2c(C)cc(C(=O)CCl)c2C)cc1OC	16µM*	-1%	-1%	0%	-7%	i
